# Records with an inconclusive call do not appear. Activity calls are given as the source filed them. Rule for the calls, unless noted: active = hit-call score of the fitted dose curve at least 0.9, where 1 is the maximum; inactive = score below 0.9.
# What was measured:
# [1] = target: Peroxisome proliferator-activated receptor gamma (Homo sapiens) (UniProt P37231); experiment: OT_PPARg_PPARgSRC1_0480: Odyssey Thera (OT) 8-hour Protein-Complementation Assay for Peroxisome Proliferator-activated Receptor Gamma / SRC-1 Co-activator (AID 2283387; active = hit-call score of the fitted dose curve at least 0.9, where 1 is the maximum;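 note: nuclear to cytoplasmic split Venus YFP fluorescence ratio reporting PPARg SRC-1 interaction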)
# In short: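 Split-YFP (IFP1/IFP2) PPARg/SRC-1 reporter, HEK293T, 37 °C, 5% CO2; 8 h compound; formaldehyde fix + Draq5; high-content imaging, N/C ratio, ≥350 cells/image, positive direction vs DMSO.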
# [2] = target: Peroxisome proliferator-activated receptor gamma (Homo sapiens) (UniProt P37231); experiment: OT_PPARg_PPARgSRC1_1440: Odyssey Thera (OT) 24-hour Protein-Complementation Assay for Peroxisome Proliferator-activated Receptor Gamma/ SRC-1 Co-activator (AID 2283388; active = hit-call score of the fitted dose curve at least 0.9, where 1 is the maximum;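 note: nuclear to cytoplasmic ratio of reconstituted Venus YFP fluorescence in fixed imaged cells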)
# In short: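 Protein-fragment complementation between PPARg and coactivator SRC-1 was measured by fluorescence imaging in transiently transfected HEK293T cells after 24 h treatment. Signal was quantified as N/C ratio in the 488 nm channel, with DMSO as negative control.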
# [3] = CEETOX_H295R_11DCORT: CeeTox H295R High-throughput Steroidogenesis Assay for 11-Deoxycortisol (11DCORT) (AID 2283432); settings: actives raise or lower the signal
# In short: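 Steroidogenesis in human H295R cells: 48 h chemical exposure after forskolin priming, 11-deoxycortisol measured by LC-MS/MS.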
# [4] = CEETOX_H295R_OHPREG: CeeTox H295R High-throughput Steroidogenesis Assay for OH-Pregnenolone (OHPREG) (AID 2283434); settings: actives raise or lower the signal
# In short: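 Readout: HPLC-MS/MS of 17alpha-hydroxypregnenolone in medium after 48 h chemical exposure of H295R cells pretreated with forskolin. Values fitted bidirectionally relative to DMSO; chemicals reducing viability to 20–70% were retested after 10-fold dilution.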
# [5] = CEETOX_H295R_OHPROG: CeeTox H295R High-throughput Steroidogenesis Assay for OH-Progesterone (OHPROG) (AID 2283435); settings: actives raise or lower the signal
# In short: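 Steps: seed H295R cells and adhere overnight; stimulate with 10 uM forskolin for 48 h; replace with chemical-containing medium (0.1% DMSO) for 48 h; extract medium with MTBE; quantify 17alpha-hydroxyprogesterone by reverse-phase C18 HPLC-MS/MS against a 7-point curve.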
# [6] = CEETOX_H295R_CORTIC: CeeTox H295R High-throughput Steroidogenesis Assay for Corticosterone (CORTIC) (AID 2283437); settings: actives raise or lower the signal;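 note: corticosterone secreted into medium quantified by mass spectrometry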
# In short: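 Steps: seed H295R, adhere overnight; 10 uM forskolin 48 h; replace with chemical (0.1% DMSO) 48 h; extract medium with MTBE; quantify corticosterone by HPLC-MS/MS; score bidirectionally vs DMSO.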
# [7] = CEETOX_H295R_CORTISOL: CeeTox H295R High-throughput Steroidogenesis Assay for Cortisol (AID 2283438); settings: actives raise or lower the signal
# In short: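 Cortisol synthesis by H295R cells is measured 48 h after chemical dosing, following a 48 h stimulation with 10 uM forskolin. Hormone is extracted and quantified by HPLC-MS/MS, and activity is fitted bidirectionally against the DMSO control.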
# [8] = CEETOX_H295R_DOC: CeeTox H295R High-throughput Steroidogenesis Assay for DOC (AID 2283439); settings: actives raise or lower the signal
# In short: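 Steps: seed H295R, adhere overnight; 10 uM forskolin 48 h; replace with chemical medium (0.1% DMSO) 48 h; collect medium, MTBE extraction, HPLC-MS/MS for DOC. Viability then checked by MTT; cytotoxic chemicals diluted until viability ≥70%.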
# [9] = CEETOX_H295R_ESTRONE: CeeTox H295R High-throughput Steroidogenesis Assay for Estrone (AID 2283441); settings: actives raise or lower the signal
# In short: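 Estrone secreted into medium quantified by LC-MS/MS after dansyl chloride derivatization, following 48 h chemical exposure (0.1% DMSO final) of forskolin-prestimulated (10 uM, 48 h) H295R cells; gain or loss fitted against DMSO; MTT viability in same wells.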
# [10] = CEETOX_H295R_PROG: CeeTox H295R High-throughput Steroidogenesis Assay for Progesterone (PROG) (AID 2283442); settings: actives raise or lower the signal
# In short: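 Steps: seed H295R cells and let them adhere overnight; prime 48 h with 10 uM forskolin; dose with compound in DMSO at 0.1% final for 48 h; extract medium steroids with MTBE; measure progesterone by LC-MS/MS. MTT viability was run in the same wells.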
# [11] = read-out: Tumor necrosis factor receptor superfamily member 6 (Homo sapiens) (UniProt P25445); experiment: LTEA_HepaRG_FAS: Life Technologies and Expression Analysis (LTEA) Assay for Fas cell surface death receptor (FAS) using HepaRG (AID 2283447); settings: mRNA level, 48 h; actives raise or lower the signal
# In short: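 Differentiated human HepaRG cells, pre-cultured 48 h, were exposed in duplicate for 48 h to 8-point half-log concentrations (top 100 uM, 0.5% DMSO) in serum-free induction medium; FAS mRNA measured by qRT-PCR, normalized to ACTB/GAPDH/POLR2A, bidirectional fit versus DMSO.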
# [12] = read-out: Fatty acid synthase (Homo sapiens) (UniProt P49327); experiment: LTEA_HepaRG_FASN: Life Technologies and Expression Analysis (LTEA) Assay for Fatty Acid Synthase (FASN) using HepaRG (AID 2283448); settings: mRNA level, 48 h; actives raise or lower the signal
# In short: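 Cells were plated, cultured 48 h, switched to serum-free induction medium, then dosed in duplicate (max 100 uM, half-log dilutions, 0.5% DMSO) for 48 h. RNA was then isolated and FASN quantified by qRT-PCR.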
# [13] = read-out: Cyclin D2 (CCND2), CCND2 (gene 894); experiment: LTEA_HepaRG_CCND2: Life Technologies and Expression Analysis (LTEA) Assay for Cyclin D2 (CCND2) using HepaRG (AID 2283449); settings: mRNA level, 48 h; actives raise or lower the signal;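 note: CCND2 transcript measured by TaqMan qRT-PCR and normalised to three housekeeping genes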
# In short: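 In this HepaRG study, an eight-point concentration series (max 100 uM, 0.5% DMSO) is applied for 48 h. CCND2 mRNA change is derived by qRT-PCR normalised to ACTB, GAPDH and POLR2A.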
# [14] = read-out: Cyclin Dependent Kinase Inhibitor 1A (CDKN1A), CDKN1A (gene 1026); experiment: LTEA_HepaRG_CDKN1A: Life Technologies and Expression Analysis (LTEA) Assay for Cyclin Dependent Kinase Inhibitor 1A (CDKN1A) using HepaRG (AID 2283450); settings: mRNA level, 48 h; actives raise or lower the signal
# In short: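 Read-out is CDKN1A mRNA by TaqMan qRT-PCR, normalized to three housekeeping genes and fitted in both directions against the DMSO baseline. Human HepaRG cells were treated 48 h with test chemicals up to 100 uM in half-log steps, 0.5% DMSO.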
# [15] = read-out: Cyclin D1 (CCND1), CCND1 (gene 595); experiment: LTEA_HepaRG_CCND1: Life Technologies and Expression Analysis (LTEA) Assay for Cyclin D1 (CCND1) using HepaRG (AID 2283451); settings: mRNA level, 48 h; actives raise or lower the signal
# In short: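 HepaRG plated 48 h, medium switched to serum-free induction medium, chemicals added in duplicate (top 100 uM, half-log steps, 0.5% DMSO) for 48 h, cells lysed, RNA measured by TaqMan qRT-PCR.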
# [16] = read-out: catalase (CAT), CAT (gene 847); experiment: LTEA_HepaRG_CAT: Life Technologies and Expression Analysis (LTEA) Assay for catalase (CAT) using HepaRG (AID 2283452); settings: mRNA level, 48 h; actives raise or lower the signal;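 for AC50: TaqMan qRT-PCR signal normalized to ACTB GAPDH and POLR2A housekeeping genes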
# In short: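 Differentiated HepaRG cells in serum-free induction medium were dosed 48 h in duplicate, eight half-log concentrations from 100 uM in 0.5% DMSO. Transcript measured by TaqMan qRT-PCR, normalised to ACTB/GAPDH/POLR2A, fitted bidirectionally against DMSO.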
# [17] = read-out: flavin-containing dimethylaniline monooxygenases 3 (FMO3), FMO3 (gene 2328); experiment: LTEA_HepaRG_FMO3: Life Technologies and Expression Analysis (LTEA) Assay for flavin-containing dimethylaniline monooxygenases 3 (FMO3) using HepaRG (AID 2283453); settings: mRNA level, 48 h; actives raise or lower the signal;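 for AC50: FMO3 transcript by TaqMan qRT-PCR normalized to ACTB GAPDH and POLR2A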
# In short: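 FMO3 transcript quantified by TaqMan qRT-PCR against three housekeeping genes after 48 h chemical exposure of HepaRG cells. Eight-point half-log series, top 100 uM, 0.5% DMSO vehicle; phenobarbital 1mM induction control; up- or down-regulation fitted.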
# [18] = target: Retinoic acid receptor RXR-alpha (Homo sapiens) (UniProt P19793); experiment: OT_NURR1_NURR1RXRa_1440: Odyssey Thera (OT) 24-hour HEK293T Protein Complementation Assay for Nurr1/retinoid X receptor (RXR) (AID 2283386; active = hit-call score of the fitted dose curve at least 0.9, where 1 is the maximum)
# In short: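 Steps: fragment-tagged Nurr1 and RXRα expressed in HEK293T; compounds added; after 24 h, complemented reporter quantified by fluorescence intensity; signal increase over DMSO fitted as the single endpoint.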
# Sequence of Peroxisome proliferator-activated receptor gamma (Homo sapiens) (P37231 whole entry, looked up, the tested form may be a part): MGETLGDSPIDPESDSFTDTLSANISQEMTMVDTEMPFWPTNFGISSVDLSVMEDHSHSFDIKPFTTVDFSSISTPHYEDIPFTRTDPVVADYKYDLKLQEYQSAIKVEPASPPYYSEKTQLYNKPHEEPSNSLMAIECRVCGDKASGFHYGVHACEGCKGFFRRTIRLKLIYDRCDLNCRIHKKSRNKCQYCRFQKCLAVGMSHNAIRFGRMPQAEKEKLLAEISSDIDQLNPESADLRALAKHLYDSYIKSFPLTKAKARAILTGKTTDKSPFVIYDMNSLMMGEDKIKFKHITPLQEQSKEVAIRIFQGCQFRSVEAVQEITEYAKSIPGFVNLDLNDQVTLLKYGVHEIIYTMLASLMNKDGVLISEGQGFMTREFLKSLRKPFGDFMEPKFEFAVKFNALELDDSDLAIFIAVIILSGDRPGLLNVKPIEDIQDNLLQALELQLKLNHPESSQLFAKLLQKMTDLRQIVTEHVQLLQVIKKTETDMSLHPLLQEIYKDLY
# Sequence of Fatty acid synthase (Homo sapiens) (P49327 whole entry, looked up): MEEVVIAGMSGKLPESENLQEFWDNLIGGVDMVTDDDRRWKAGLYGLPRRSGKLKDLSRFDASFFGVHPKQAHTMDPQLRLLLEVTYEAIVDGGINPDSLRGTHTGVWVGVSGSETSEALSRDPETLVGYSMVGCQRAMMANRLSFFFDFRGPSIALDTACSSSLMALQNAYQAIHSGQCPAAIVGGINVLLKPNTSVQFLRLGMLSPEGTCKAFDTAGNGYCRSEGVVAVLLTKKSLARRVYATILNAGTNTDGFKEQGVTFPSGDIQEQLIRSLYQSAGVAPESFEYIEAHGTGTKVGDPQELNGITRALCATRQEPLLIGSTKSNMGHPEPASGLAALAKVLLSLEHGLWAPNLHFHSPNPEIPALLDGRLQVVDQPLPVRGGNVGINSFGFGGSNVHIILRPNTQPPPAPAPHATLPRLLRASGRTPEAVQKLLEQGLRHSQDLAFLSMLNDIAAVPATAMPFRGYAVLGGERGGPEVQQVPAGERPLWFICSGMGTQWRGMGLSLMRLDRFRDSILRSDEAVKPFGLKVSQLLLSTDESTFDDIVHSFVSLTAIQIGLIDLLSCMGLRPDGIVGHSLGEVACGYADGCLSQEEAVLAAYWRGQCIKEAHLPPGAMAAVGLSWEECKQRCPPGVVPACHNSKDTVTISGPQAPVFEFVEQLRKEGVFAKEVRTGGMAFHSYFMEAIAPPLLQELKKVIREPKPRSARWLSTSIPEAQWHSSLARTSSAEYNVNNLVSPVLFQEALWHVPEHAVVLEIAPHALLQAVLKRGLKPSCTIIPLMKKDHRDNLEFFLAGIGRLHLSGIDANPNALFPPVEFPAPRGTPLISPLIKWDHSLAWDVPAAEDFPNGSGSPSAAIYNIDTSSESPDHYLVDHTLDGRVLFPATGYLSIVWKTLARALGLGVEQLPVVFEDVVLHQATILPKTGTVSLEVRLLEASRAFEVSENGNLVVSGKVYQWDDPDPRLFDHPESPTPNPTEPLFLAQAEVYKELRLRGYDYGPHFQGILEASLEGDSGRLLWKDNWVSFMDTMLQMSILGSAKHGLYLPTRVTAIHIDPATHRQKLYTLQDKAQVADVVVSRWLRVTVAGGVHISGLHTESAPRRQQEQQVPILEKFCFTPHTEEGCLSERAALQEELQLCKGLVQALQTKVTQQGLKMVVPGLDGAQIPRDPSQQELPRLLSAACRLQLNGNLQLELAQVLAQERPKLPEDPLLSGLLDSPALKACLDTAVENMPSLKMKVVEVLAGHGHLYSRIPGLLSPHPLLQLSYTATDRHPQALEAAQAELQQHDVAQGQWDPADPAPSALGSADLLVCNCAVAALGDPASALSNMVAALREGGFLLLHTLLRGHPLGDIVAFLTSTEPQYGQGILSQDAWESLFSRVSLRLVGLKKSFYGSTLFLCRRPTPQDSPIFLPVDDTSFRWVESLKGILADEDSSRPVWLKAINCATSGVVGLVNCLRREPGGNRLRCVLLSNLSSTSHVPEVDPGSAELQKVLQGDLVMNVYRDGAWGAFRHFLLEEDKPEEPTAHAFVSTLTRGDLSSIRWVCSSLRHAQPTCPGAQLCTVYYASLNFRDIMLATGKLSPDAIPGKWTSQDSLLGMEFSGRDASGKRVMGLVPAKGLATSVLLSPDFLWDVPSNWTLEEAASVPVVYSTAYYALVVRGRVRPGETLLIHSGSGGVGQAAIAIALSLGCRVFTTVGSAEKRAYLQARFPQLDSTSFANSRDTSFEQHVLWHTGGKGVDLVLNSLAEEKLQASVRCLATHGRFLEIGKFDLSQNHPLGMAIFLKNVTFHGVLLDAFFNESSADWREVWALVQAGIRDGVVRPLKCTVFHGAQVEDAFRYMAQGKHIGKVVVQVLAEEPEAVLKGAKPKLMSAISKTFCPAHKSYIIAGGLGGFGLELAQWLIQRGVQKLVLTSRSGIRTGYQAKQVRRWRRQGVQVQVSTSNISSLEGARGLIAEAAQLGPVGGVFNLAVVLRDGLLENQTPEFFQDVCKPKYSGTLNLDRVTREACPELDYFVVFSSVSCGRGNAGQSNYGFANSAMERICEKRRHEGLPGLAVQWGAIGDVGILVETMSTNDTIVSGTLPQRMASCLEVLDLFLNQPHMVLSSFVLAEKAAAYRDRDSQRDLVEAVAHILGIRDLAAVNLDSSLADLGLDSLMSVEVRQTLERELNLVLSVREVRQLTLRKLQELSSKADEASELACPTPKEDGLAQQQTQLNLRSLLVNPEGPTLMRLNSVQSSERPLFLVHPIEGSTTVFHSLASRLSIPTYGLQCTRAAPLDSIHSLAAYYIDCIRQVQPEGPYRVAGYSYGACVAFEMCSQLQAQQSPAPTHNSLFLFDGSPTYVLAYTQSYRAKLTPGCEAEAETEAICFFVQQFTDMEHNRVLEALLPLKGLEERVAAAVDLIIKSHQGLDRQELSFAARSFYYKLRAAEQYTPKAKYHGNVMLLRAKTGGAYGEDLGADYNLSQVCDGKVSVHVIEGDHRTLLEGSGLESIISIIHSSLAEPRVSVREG
# Sequence of Retinoic acid receptor RXR-alpha (Homo sapiens) (P19793 whole entry, looked up, the tested form may be a part): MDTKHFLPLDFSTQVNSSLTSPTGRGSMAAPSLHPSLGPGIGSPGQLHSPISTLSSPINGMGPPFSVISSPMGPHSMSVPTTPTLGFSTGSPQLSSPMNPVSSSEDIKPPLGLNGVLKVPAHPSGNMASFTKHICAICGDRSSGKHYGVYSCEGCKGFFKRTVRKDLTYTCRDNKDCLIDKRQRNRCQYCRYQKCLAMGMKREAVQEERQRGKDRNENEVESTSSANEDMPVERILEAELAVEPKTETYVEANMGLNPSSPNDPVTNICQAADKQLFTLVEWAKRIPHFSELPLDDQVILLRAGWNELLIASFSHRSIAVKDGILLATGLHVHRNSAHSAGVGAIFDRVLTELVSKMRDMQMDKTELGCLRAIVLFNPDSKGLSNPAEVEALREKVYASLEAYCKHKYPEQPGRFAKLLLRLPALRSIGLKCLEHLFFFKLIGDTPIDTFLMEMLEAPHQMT
structure (smiles),measurement,setting,value
CCCOc1ccc(S(=O)(=O)N2CCN(CC)CC2)cc1-c1nc2c(CC)n(Cc3ccccn3)nc2c(=O)[nH]1,outcome,[1],inactive
same,outcome,[2],inactive
same,outcome,[3],inactive
same,outcome,[4],inactive
same,outcome,[5],inactive
same,outcome,[6],inactive
same,outcome,[7],inactive
same,outcome,[8],inactive
same,outcome,[9],inactive
same,outcome,[10],inactive
same,outcome,[11],inactive
same,AC50,[12],50 µM (active)
same,outcome,[13],inactive
same,outcome,[14],inactive
same,outcome,[15],inactive
same,outcome,[16],inactive
same,outcome,[17],inactive
O=C(NO)C1(NS(=O)(=O)c2ccc(Oc3ccc(F)cc3)cc2)CCOCC1,outcome,[1],inactive
same,outcome,[2],inactive
same,outcome,[11],inactive
same,AC50,[12],50 µM (active)
same,outcome,[13],inactive
same,AC50,[14],85.1 µM (active)
same,outcome,[15],inactive
same,AC50,[16],85.5 µM (active)
same,AC50,[17],76.5 µM (active)
Cc1cccc(O)c1C,outcome,[1],inactive
same,outcome,[2],inactive
O=C(O)c1cccc(C(=O)O)c1,outcome,[1],inactive
same,outcome,[2],inactive
same,outcome,[11],inactive
same,outcome,[12],inactive
same,outcome,[13],inactive
same,outcome,[14],inactive
same,outcome,[15],inactive
same,outcome,[16],inactive
same,outcome,[17],inactive
OCC(CO)(CO)CO,outcome,[18],inactive
same,outcome,[1],inactive
same,outcome,[2],inactive
same,outcome,[11],inactive
same,outcome,[12],inactive
same,outcome,[14],inactive
same,outcome,[16],inactive
same,outcome,[17],inactive
O=C(O)c1cccc(C[C@@H]2COc3ccc(OCc4nc5cc(F)ccc5s4)cc3[C@@H]2O)c1,outcome,[18],inactive
same,outcome,[11],inactive
same,AC50,[12],85.5 µM (active)
same,outcome,[13],inactive
same,outcome,[14],inactive
same,outcome,[15],inactive
same,AC50,[16],50 µM (active)
same,outcome,[17],inactive
